PubChem BioAssay (Tox21)
Records with an inconclusive call do not appear. Entries that show only a call come without a potency. A structure can be active in one record and inactive in another. The source made the active and inactive calls. Unless noted, calls come from the whole dose curve; as a rule, active = well fitted curve in the direction sought with a large enough effect in the repeat runs; inconclusive = weak or mixed curves; inactive = no such curve, though single readings can be large; an effect the other way counts as inactive or inconclusive.

Assays:
[1] = qHTS assay to identify small molecule antagonists of the progesterone receptor (PR) signaling pathway - cell viability counter screen (AID 1346798); note: nearly all actives have a fitted effect of over 50% in size; note: potency is the fitted concentration of half-maximal effect
Summary of the method: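 CellTiter-Glo luminescence; PR-UAS-bla HEK293T, 3,000 cells/well; compound + R5020, 16 hr, 37C/5% CO2; 30 min RT before read.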

[2] = qHTS assay to identify small molecule agonists of the progesterone receptor (PR) signaling pathway - cell viability counter screen (AID 1346799; calls by dose curve; note: nearly all actives have a fitted effect of over 45% in size; note: potency is the fitted concentration of half-maximal effect)
Summary of the method: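 In parallel with the beta-lactamase readout, cytotoxicity toward PR-UAS-bla HEK293T cells was measured by CellTiter-Glo luminescence following 16 hr compound incubation in 2% charcoal-stripped FBS medium.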

[3] = qHTS assay to identify small molecule antagonists of the TGF-beta/Smad signaling pathway - cell viability counter screen (AID 1346824); note: nearly all actives have a fitted effect of over 50% in size
Summary of the method: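 Cytotoxicity counter-screen run in the same wells as the beta-lactamase Smad reporter read: CellTiter-Glo luminescence after 30 min at room temperature. HEK 293T SBE-bla cells had 5 hr compound exposure at 37 C with TGF-beta1 (0.25 ng/mL stock).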

[4] = qHTS assay to identify small molecule agonists of the TGF-beta/Smad signaling pathway - cell viability counter screen (AID 1346829); note: top concentration of the series differs between compounds; nearly all actives have a fitted effect of over 45% in size
Summary of the method: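 HEK 293T SBE-bla line, 5 hr compound exposure at 37 C, multiplexed CellTiter-Glo viability read by luminescence.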

[5] = qHTS assay to identify small molecule agonists of the TGF-beta/Smad signaling pathway (AID 1346859; active = well fitted activation curve with a large enough effect in the signal ratio in the repeat runs, not every such curve was filed as active; the % refers to the signal ratio; note: series mostly up to about 77 µM)
Summary of the method: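 After overnight seeding, SBE-bla HEK 293T cells are dosed with compounds in DMSO and kept 5 hr at 37 C, 5% CO2. LiveBLAzer-type FRET substrate is then applied for 2 hr at room temperature.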

[6] = target: Thyrotropin-releasing hormone receptor (Homo sapiens) (UniProt P34981); experiment: qHTS assay to identify small molecule antagonists of the thyrotropin-releasing hormone receptor (TRHR) signaling pathway (AID 1346877; active = well fitted inhibition curve with a large enough effect in the repeat runs, not every such curve was filed as active; note: potency is the fitted concentration of half-maximal effect)
Summary of the method: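 In this cell-based calcium flux format, HEK293 cells expressing TRHR received test compound for 5 min before the agonist TRH (1 nM final). Dye loading lasted 2 h at 37 °C.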

[7] = Human pregnane X receptor (PXR) small molecule agonists, qHTS cell viability counter screen (AID 1346977); note: nearly all actives have a fitted effect of over 50% in size
Summary of the method: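 Viability counter screen: CellTiter-Fluor signal in PXR-Luc HepG2 cells, 24hr compound exposure, 37C, 5% CO2.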

[8] = Caspase-3/7 induction in HepG2 cells by small molecules, qHTS assay (AID 1346978); note: nearly all actives have a fitted effect of over 15% in size; note: potency is the fitted concentration of half-maximal effect
Summary of the method: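 Caspase-3/7 induction was measured by Caspase-Glo 3/7 luminescence (30 min, room temperature) after a 17 hr compound exposure of wild-type HepG2 cells seeded at 2,000 per well and pre-incubated 5 hr.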

[9] = Caspase-3/7 induction in CHO-K1 cells by small molecules, qHTS cell viability counter screen (AID 1346979); note: nearly all actives have a fitted effect of over 35% in size; note: potency is the fitted concentration of half-maximal effect
Summary of the method: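 Viability readout by fluorescence (CellTiter-Fluor) on wild-type CHO-K1 cells exposed for 16hr at 37C and 5% CO2 to compounds delivered in DMSO; reagent incubated 1hr before reading.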

[10] = target: Thyrotropin-releasing hormone receptor (Homo sapiens) (UniProt P34981); experiment: qHTS assay to identify small molecule agonists of the thyrotropin-releasing hormone receptor (TRHR) signaling pathway (AID 1346891; calls by dose curve; note: series mostly up to about 58 µM)
Summary of the method: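 Compounds were tested as agonists at 15 concentrations, in triplicate, on TRHR-Hek293 cells; calcium-sensitive dye fluorescence was recorded for 3 min following addition.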

Chain of Thyrotropin-releasing hormone receptor (Homo sapiens) (P34981 whole entry, looked up): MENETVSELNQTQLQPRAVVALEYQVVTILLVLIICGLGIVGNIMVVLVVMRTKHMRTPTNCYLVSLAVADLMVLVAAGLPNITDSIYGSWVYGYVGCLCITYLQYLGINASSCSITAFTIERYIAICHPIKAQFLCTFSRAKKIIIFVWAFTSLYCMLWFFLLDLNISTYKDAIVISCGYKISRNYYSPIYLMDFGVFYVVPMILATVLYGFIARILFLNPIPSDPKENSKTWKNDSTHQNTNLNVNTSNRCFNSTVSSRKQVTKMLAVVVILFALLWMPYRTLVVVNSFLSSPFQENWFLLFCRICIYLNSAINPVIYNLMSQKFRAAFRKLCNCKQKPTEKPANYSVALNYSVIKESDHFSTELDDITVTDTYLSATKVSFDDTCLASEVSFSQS

Structure (SMILES) | Potency [1] | Potency [2] | Potency [3] | Potency [4] | outcome [5] | Potency [6] | Potency [7] | Potency [8] | Potency [9] | outcome [10]
Cc1cccnc1 | inactive | inactive | inactive | inactive | inactive | inactive | inactive | inactive | inactive | –
OCCOCCN1CCN(C2=Nc3ccccc3Sc3ccccc32)CC1 | inactive | inactive | inactive | inactive | inactive | inactive | inactive | inactive | inactive | inactive
O=C(O)c1ccccc1C(c1ccc(O)cc1)c1ccc(O)cc1 | inactive | inactive | inactive | inactive | inactive | inactive | inactive | inactive | inactive | inactive
CCCCN(CCCC)CCCC | inactive | inactive | inactive | inactive | inactive | inactive | inactive | inactive | inactive | inactive
CC[C@H](C)C(=O)O[C@H]1C[C@@H](C)C=C2C=C[C@H](C)[C@H](CC[C@@H]3C[C@@H](O)CC(=O)O3)[C@H]21 | 62 µM (active) | 7.66 µM (active) | inactive | inactive | inactive | 38.5 µM (active) and inactive | inactive | 55.2 µM (active) and inactive | 69.6 µM (active) | inactive
CC(C)(C)[C@@H](O)[C@@H](Cc1ccc(Cl)cc1)n1cncn1 | inactive | inactive | inactive | inactive | inactive | inactive | inactive | inactive | inactive | inactive
c1c[nH]cn1 | inactive | inactive | inactive | inactive | inactive | inactive | inactive | inactive | inactive | inactive
CSCCC=O | inactive | inactive | inactive | inactive | inactive | inactive | inactive | inactive | inactive | inactive
C=CCOC(=O)c1ccccc1C(=O)OCC=C | inactive | inactive | inactive | inactive | inactive | inactive | inactive | inactive | inactive | inactive
Cc1ccc2oc(=O)ccc2c1 | inactive | inactive | inactive | inactive | inactive | inactive | inactive | inactive | inactive | inactive
O=c1[nH]c(=O)n([C@H]2CCCO2)cc1F | inactive | inactive | inactive | inactive | inactive | inactive | inactive | inactive | inactive | –
OCCOCCOCCO | inactive | inactive | inactive | inactive | inactive | inactive | inactive | inactive | inactive | –
CCCCCCCCC/C=C/CC1CC(=O)OC1=O (stereo not given) | inactive | inactive | inactive | inactive | – | – | inactive | inactive | inactive | –
COc1ccc(NC(C)=O)cc1N | inactive | inactive | – | inactive | inactive | inactive | inactive | inactive | inactive | inactive
COc1ccc(Cl)cc1C(=O)NCCc1ccc(S(=O)(=O)NC(=O)NC2CCCCC2)cc1 | inactive | inactive | inactive | inactive | – | inactive | inactive | inactive | inactive | inactive
CCCCCCCC(=O)OC | inactive | inactive | inactive | inactive | – | inactive | inactive | inactive | inactive | inactive
CC(=O)CC(=O)Nc1ccccc1C | inactive | inactive | inactive | inactive | – | inactive | inactive | inactive | inactive | –
O=[N+]([O-])c1ccc(/C=C/c2ccc([N+](=O)[O-])cc2S(=O)(=O)O)c(S(=O)(=O)O)c1 | inactive | inactive | inactive | inactive | – | inactive | inactive | inactive | inactive | inactive
CCN(CC)c1ccc(C(=O)c2ccccc2C(=O)O)c(O)c1 | inactive | inactive | inactive | inactive | – | inactive | inactive | inactive | – | inactive
OC[C@H]1O[C@@](CO)(O[C@H]2O[C@H](CO)[C@@H](O)[C@H](O)[C@H]2O)[C@@H](O)[C@@H]1O | inactive | inactive | – | inactive | inactive | inactive | inactive | inactive | inactive | inactive
C/C=C1/CC2C=CC1C2 (stereo not given) | inactive | inactive | inactive | inactive | – | inactive | inactive | inactive | inactive | –
O=C(O)CCCCCCCCCCC(=O)O | inactive | inactive | inactive | inactive | – | – | inactive | inactive | inactive | –
OCC(CO)(CBr)CBr | inactive | inactive | inactive | inactive | – | inactive | inactive | inactive | inactive | inactive
CN(C)CCC(c1ccccc1)c1ccccn1 (stereo not given) | inactive | inactive | inactive | inactive | – | inactive | inactive | inactive | inactive | –
O=C(O)CC(C(=O)O)C(CC(=O)O)C(=O)O (stereo not given) | inactive | inactive | inactive | inactive | inactive | – | inactive | inactive | inactive | –
